The values that follow come from PubChem BioAssay (EPA / NIEHS).

Active and inactive are the calls of the source. Rule for the calls: active = hit-call score of the fitted dose curve at least 0.9, where 1 is the maximum; inactive = score below 0.9.

Read-out in assay [1]: Forkhead box O1 (FOXO1), FOXO1 (gene 2308)
Nature of the assay: LTEA_HepaRG_FOXO1: Life Technologies and Expression Analysis (LTEA) Assay for Forkhead box O1 (FOXO1) using HepaRG (AID 2283456). Conditions: mRNA level, 48 h; actives raise or lower the signal. Summed up: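 Using one lot of HepaRG hepatic cells kept in 0.5% DMSO, the team applied test chemicals in duplicate, half-log dilutions from 100 uM, for 48 h. Expression, normalised to ACTB/GAPDH/POLR2A, was compared with vehicle in either direction.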

Read-out in assay [2]: growth arrest and DNA damage 45 (GADD45A), GADD45A (gene 1647)
Put plainly: LTEA_HepaRG_GADD45A: Life Technologies and Expression Analysis (LTEA) Assay for growth arrest and DNA damage 45 (GADD45A) using HepaRG (AID 2283458). Conditions: mRNA level, 48 h; actives raise or lower the signal. Summed up: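 Transcript induction or loss, quantified by TaqMan qRT-PCR against three housekeeping genes, is the read-out. HepaRG cells received chemicals for 48 h across eight half-log concentrations from 100 uM in 0.5% DMSO; gain and loss fitted relative to DMSO.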

Read-out in assay [3]: Forkhead box O3 (FOXO3), FOXO3 (gene 2309)
Put plainly: LTEA_HepaRG_FOXO3: Life Technologies and Expression Analysis (LTEA) Assay for Forkhead box O3 (FOXO3) using HepaRG (AID 2283459). Conditions: mRNA level, 48 h; actives raise or lower the signal. In short, it runs like this: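 Gene-expression endpoint: FOXO3 transcript level by qRT-PCR in HepaRG cultures treated 48 h with chemicals up to 100 uM (half-log, 0.5% DMSO vehicle).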

Read-out in assay [4]: ABC Transporter (ABCB1), ABCB1 (gene 5243)
Put plainly: LTEA_HepaRG_ABCB1: Life Technologies and Expression Analysis (LTEA) Assay for ABC Transporter (ABCB1) using HepaRG (AID 2283460). Conditions: mRNA level, 48 h; actives raise or lower the signal. In short, it runs like this: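 Human liver HepaRG line treated 48 h with up to 100 uM compound (eight half-log points, 0.5% DMSO); ABCB1 mRNA change fitted bidirectionally against DMSO controls.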

Read-out in assay [5]: growth arrest and DNA damage 45 (GADD45B), GADD45B (gene 4616)
Put plainly: LTEA_HepaRG_GADD45B: Life Technologies and Expression Analysis (LTEA) Assay for growth arrest and DNA damage 45 (GADD45B) using HepaRG (AID 2283461). Conditions: mRNA level, 48 h; actives raise or lower the signal. In short, it runs like this: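 HepaRG, ~100,000 cells/well, 48 h plating; serum-free induction medium; cpd 100 uM top, half-log x8, 0.5% DMSO, duplicate, 48 h; lysis in RLT, RNA isolation, qRT-PCR; norm ACTB/GAPDH/POLR2A; bidirectional fit vs DMSO.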

Read-out in assay [6]: ABC Transporter (ABCC3), ABCC3 (gene 8714)
Nature of the assay: LTEA_HepaRG_ABCC3: Life Technologies and Expression Analysis (LTEA) Assay for ABC Transporter (ABCC3) using HepaRG (AID 2283462). Conditions: mRNA level, 48 h; actives raise or lower the signal. Summed up: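 Human HepaRG, 48 h dosing, 8-pt half-log series from 100 uM, 0.5% DMSO vehicle, duplicates. ABCC3 mRNA by TaqMan qRT-PCR, housekeeping-normalized; bidirectional curve fit vs DMSO.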

Read-out in assay [7]: ABC Transporter (ABCB11), ABCB11 (gene 8647)
Nature of the assay: LTEA_HepaRG_ABCB11: Life Technologies and Expression Analysis (LTEA) Assay for ABC Transporter (ABCB11) using HepaRG (AID 2283463). Conditions: mRNA level, 48 h; actives raise or lower the signal. Summed up:
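Using HepaRG cultures held in 0.5% DMSO, chemicals were tested at half-log dilutions from 100 uM for 48 h. Induction or suppression of ABCB11 mRNA, normalized to ACTB, GAPDH and POLR2A, was fitted bidirectionally against vehicle.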

Read-out in assay [8]: ABC Transporter (ABCC2), ABCC2 (gene 1244)
Put plainly: LTEA_HepaRG_ABCC2: Life Technologies and Expression Analysis (LTEA) Assay for ABC Transporter (ABCC2) using HepaRG (AID 2283464). Conditions: mRNA level, 48 h; actives raise or lower the signal. In short, it runs like this:
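HepaRG, 48 h post-plating; serum-free induction medium; cpd 8-pt, 100 uM top, half-log, 0.5% DMSO, duplicate, 48 h. Readout: ABCC2 mRNA by qRT-PCR, norm. ACTB/GAPDH/POLR2A. Bidirectional fit vs DMSO baseline.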

Read-out in assay [9]: Broad substrate specificity ATP-binding cassette transporter ABCG2 (Homo sapiens) (UniProt Q9UNQ0)
Nature of the assay: LTEA_HepaRG_ABCG2: Life Technologies and Expression Analysis (LTEA) Assay for ABC Transporter (ABCG2) using HepaRG (AID 2283465). Conditions: mRNA level, 48 h; actives raise or lower the signal. Summed up: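 Gene expression of ABCG2 in HepaRG liver cells is quantified by qRT-PCR following 48 h exposure across an eight-point series topping at 100 uM. Values come from bidirectional fitting relative to DMSO vehicle.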

Assay [10] can be described thus: CEETOX_H295R_TESTO: CeeTox H295R High-throughput Steroidogenesis Assay for Testosterone (TESTO) (AID 2283457).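 For AC50: cells exposed to chemicals for 48 h before medium collection.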 Conditions: actives raise or lower the signal. In short, it runs like this:
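H295R, passage ≤10, 48 h dosing; media extracted with MTBE → HPLC-MS/MS for testosterone; 7-pt standard curve sets LLOQ/ULOQ; bidirectional fit vs DMSO; MTT viability same wells.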

Broad substrate specificity ATP-binding cassette transporter ABCG2 (Homo sapiens), sequence (Q9UNQ0 whole entry, looked up): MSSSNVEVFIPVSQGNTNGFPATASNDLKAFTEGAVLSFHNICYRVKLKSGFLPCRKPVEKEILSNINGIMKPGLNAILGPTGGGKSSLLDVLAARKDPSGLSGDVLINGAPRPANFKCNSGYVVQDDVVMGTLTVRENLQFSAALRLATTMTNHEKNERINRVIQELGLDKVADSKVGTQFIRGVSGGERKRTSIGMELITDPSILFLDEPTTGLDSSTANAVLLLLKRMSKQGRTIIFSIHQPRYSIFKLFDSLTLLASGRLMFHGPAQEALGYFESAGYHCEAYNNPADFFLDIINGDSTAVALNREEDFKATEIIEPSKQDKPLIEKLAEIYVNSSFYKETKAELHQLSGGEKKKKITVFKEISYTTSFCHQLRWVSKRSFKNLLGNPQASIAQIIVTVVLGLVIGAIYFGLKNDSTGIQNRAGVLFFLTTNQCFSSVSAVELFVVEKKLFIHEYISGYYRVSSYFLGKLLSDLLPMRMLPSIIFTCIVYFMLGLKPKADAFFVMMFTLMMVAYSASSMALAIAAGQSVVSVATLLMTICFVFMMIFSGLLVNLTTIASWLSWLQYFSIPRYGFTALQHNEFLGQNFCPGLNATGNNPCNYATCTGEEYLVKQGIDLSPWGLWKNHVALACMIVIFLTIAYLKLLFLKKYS

Regarding `CCCCCCCCOc1ccc(C(=O)c2ccccc2)c(O)c1`, the molecule was classed as inactive in assay [1], in [2], in assay [3], in assay [4], in [5] and in [6]. Moreover, the molecule was classed as inactive in [7], in [8] and in assay [9].

`CCCCCc1ccc(N)cc1`: the result in assay [1], in assay [2], in assay [3], in [4], in assay [5] and in assay [6] was inactive. Also, the result in assay [7], in assay [8] and in assay [9] was inactive.

`O=c1ccc2ccccc2o1`: the call in assay [1], in [2], in assay [3], in assay [4], in assay [5] and in assay [6] was inactive. Besides, the result in [7], in [8] and in assay [9] was inactive.

In the case of `Cc1cc(F)ccc1-c1cc(N2CC[C@@H](O)[C@H]2CO)ncc1N(C)C(=O)C(C)(C)c1cc(C(F)(F)F)cc(C(F)(F)F)c1`, the outcome in assay [1], in [2], in assay [3] and in assay [6] was inactive. Also, the AC50 – broadly, the concentration giving half of the maximal activity seen – in assay [4] was 10.3 µM (active); in assay [5], 76 µM (active); in [7], 21.8 µM (active); in [8] it was 70.7 µM (active); in assay [9], 16.7 µM (active).

Consider `O=c1c(-c2ccc(O)cc2)coc2cc(O)cc(O)c12`, for which the call in assay [1], in [2], in [3], in assay [4], in assay [6] and in [8] was inactive. Also, in assay [9], the call was inactive. Besides, the concentration at half-maximal activity (AC50) in assay [10] is 12.3 µM (active); in assay [7] it was 9.92 µM (active).

Consider `c1ccc(C[n+]2cccc3ccccc32)cc1`, for which the AC50 in [1] was 76.1 µM (active); in [2], 63.7 µM (active); in assay [3] it was 50 µM (active); in assay [7], 31.3 µM (active); in assay [9] it was 3.93 µM (active). Also, the result in assay [4], in assay [5] and in assay [8] was inactive.

As for `Cc1ccc(C(C)C)cc1`, the outcome in assay [1], in [2], in assay [3], in assay [4], in assay [5] and in assay [7] was inactive. Further, the molecule was called inactive in [8] and in assay [9].

As for `O=C(Nc1ccc(Cl)cc1)Nc1ccc(Cl)c(Cl)c1`, the AC50 in assay [1] is 18.6 µM (active); in assay [2], 21.7 µM (active); in assay [3] it was 11.8 µM (active); in assay [4] it was 18.9 µM (active); in assay [7] it was 15 µM (active); in assay [9], 12.4 µM (active). The outcome in assay [10] and in assay [8] was inactive.

Take `c1ccc2ccccc2c1`: the outcome in assay [1], in assay [2], in assay [3], in assay [4], in assay [5] and in [6] was inactive. Moreover, the call in assay [7], in assay [8] and in assay [9] was inactive.

In the case of `COc1ccc2cc(S(=O)(=O)N[C@H](CC(=O)N[C@H](Cc3ccc(CN4[C@H](C)CCC[C@@H]4C)cc3)C(=O)N(C)C(C)C)c3ccc4c(c3)OCO4)ccc2c1`, the half-maximal activity concentration (AC50) was 25.2 µM (active) in assay [1]; 25.9 µM (active) in assay [2]; 23.1 µM (active) in assay [4]; 47.8 µM (active) in [5]; 11.2 µM (active) in [6]; 24.2 µM (active) in [7]. For the same molecule, the AC50 in assay [8] was 16.2 µM (active). The outcome in assay [3] and in assay [9] was inactive.

Consider `CCN(Cc1cccc(S(=O)(=O)O)c1)c1ccc(C(=C2C=CC(=[N+](CC)Cc3cccc(S(=O)(=O)O)c3)C=C2)c2ccccc2S(=O)(=O)[O-])cc1`, for which the molecule was called inactive in assay [1], in [2], in [3], in [4], in [5] and in assay [7]. Besides, the molecule was classed as inactive in assay [8] and in assay [9].

`Cc1occc1C(=O)Nc1ccc(C(=O)N2CCC(F)(F)/C(=C\C(=O)N3CCC(N4CCCCC4)CC3)c3ccccc32)cc1`: the outcome in assay [1], in [2], in assay [3], in assay [4], in assay [5] and in assay [8] was inactive. Also, the molecule was called inactive in assay [9]. Further, the AC50 in assay [7] is 44.5 µM (active).

As to `CC(C)(O)c1ccc(CNC(=O)c2cccnc2Oc2ccc3nonc3c2)cc1`, the result in assay [1], in assay [2], in assay [3], in assay [5], in assay [6] and in assay [7] was inactive. Also, in assay [9], the outcome was inactive. Moreover, the half-maximal activity concentration (AC50) in [4] and in [8] was 50 µM (active) each time.

As for `Cc1oc2c(NC(=O)c3c(Cl)cccc3Cl)cccc2c1C(C)(C)O`, the molecule was called inactive in assay [1], in assay [2], in assay [3] and in [9]. Moreover, the AC50 was 80.5 µM (active) in assay [4]; 75.6 µM (active) in assay [5]; 16.1 µM (active) in assay [6]; 23.8 µM (active) in assay [7]; 33.8 µM (active) in assay [8].

On to `CCCC(=O)OCCC(C)C`, for which the result in assay [1], in assay [2], in assay [3], in assay [4], in [5] and in assay [6] was inactive. In addition, the call in [7], in assay [8] and in assay [9] was inactive.

Turning to `COc1cc(C(=O)NC2CCN(C)CC2)ccc1Nc1ncc2c(n1)N(C1CCCC1)CC(F)(F)C(=O)N2C`, the concentration at half-maximal activity (AC50) is 11.5 µM (active) in [1]; 4.65 µM (active) in assay [2]; 6.41 µM (active) in [4]; 25.4 µM (active) in assay [5]; 46.5 µM (active) in [6]; 4.65 µM (active) in [7]. In addition, the AC50 is 21.5 µM (active) in [8] and 4.65 µM (active) in [9]. Also, the molecule was called inactive in [3].

As for `Cc1cc2c(cc1C(F)(F)F)N(C(=O)Nc1ccc(Oc3cccnc3C)nc1)CC2`, the AC50 was 80.9 µM (active) in assay [1], 78.1 µM (active) in [2], 3.86 µM (active) in assay [7] and 11 µM (active) in assay [9]. The molecule was called inactive in [3], in [4], in [5] and in assay [8].

`O=C(O)Cn1c(=O)n(Cc2ccc(Br)cc2F)c(=O)c2ccc(Cl)cc21`: the outcome in assay [1], in assay [10], in assay [2], in assay [3], in [7] and in [8] was inactive. In [9], the result was inactive. The AC50 in assay [4] is 9.92 µM (active).
